Many of the other results were omitted from the sample, so hits are more common in it than they were.
IL-1B inflam inh = blocks inflammasome-driven IL-1 beta release; activity change, % at 57.5 µM; 360,000 tested, 4.7% active; THP-1 LPS/ATP IL-1B secretion, AlphaLISA, 16 h; stronger effect = lower value; in the data active means activity change below about -50%; inconclusive means mostly about -30% to -49%
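Secreted IL-1B measured by AlphaLISA bead assay after 16 h compound exposure of THP-1 cells; compounds (final up to 57.5 uM) added 1 h before LPS (250 ng/mL) and ATP (1.25 mM) stimulation; lower signal means less secretion.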
HT1080 IDH1KD tx = HT-1080 IDH1 knockdown cell toxicity (counter line); Potency, µM (titrated, usually from 46.1 µM), actives largely listed as cytotoxic; 360,000 tested, 2% active; HT-1080 IDH1 knockdown viability, ATP luminescence, 48 h; AID 686971
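Assay cells: HT-1080 with IDH1 knockdown, 750 per well, RPMI/5% FBS. Exposure: 48 h at 37 °C following 2 h pre-incubation. Read: CellTiter-Glo luminescence; fitted concentration-response, curve class assigned.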
ALOX12 inh = blocks human arachidonate 12S-lipoxygenase | P18054 | AID 1671190 | purified 12hLO, xylenol orange hydroperoxide absorbance | 580,000 tested, 1.1% active | Potency, µM (series often up to 108 µM), usual class: inhibitors
Target sequence (P18054 whole entry, looked up): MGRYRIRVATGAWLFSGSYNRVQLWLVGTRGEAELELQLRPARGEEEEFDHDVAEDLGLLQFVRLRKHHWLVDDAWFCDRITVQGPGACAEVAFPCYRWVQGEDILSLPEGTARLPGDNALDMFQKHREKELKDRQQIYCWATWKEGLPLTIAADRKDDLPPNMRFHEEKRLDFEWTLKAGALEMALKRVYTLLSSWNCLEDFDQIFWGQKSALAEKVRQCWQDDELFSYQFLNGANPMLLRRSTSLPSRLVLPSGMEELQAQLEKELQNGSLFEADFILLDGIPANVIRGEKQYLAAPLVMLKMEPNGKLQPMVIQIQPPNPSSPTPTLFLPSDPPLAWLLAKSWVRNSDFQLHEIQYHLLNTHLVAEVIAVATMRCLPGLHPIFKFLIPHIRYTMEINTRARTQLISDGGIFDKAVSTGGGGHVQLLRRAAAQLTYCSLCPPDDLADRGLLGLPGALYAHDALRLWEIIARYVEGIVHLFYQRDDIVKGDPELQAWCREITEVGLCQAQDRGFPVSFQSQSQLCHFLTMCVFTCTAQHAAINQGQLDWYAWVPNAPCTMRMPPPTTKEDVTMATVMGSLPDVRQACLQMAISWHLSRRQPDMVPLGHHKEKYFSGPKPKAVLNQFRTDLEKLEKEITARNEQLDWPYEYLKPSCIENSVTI
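Purified human 12hLO at 150 nM in 25 mM Hepes, 0.01% Triton X-100, pH 7.0, preincubated 15 min at room temperature with compound. Reaction started with 40 uM arachidonic acid, 30 min at room temperature. Hydroperoxide measured by Fe-xylenol orange, 573/405 nm absorbance ratio.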
HT1080-NT tox = kills 2HG-producing HT-1080-NT fibrosarcoma cells; AID 686970; 360,000 tested, 1.6% active; HT-1080-NT fibrosarcoma viability, CellTiter-Glo ATP luminescence, 48 h; Potency, µM (highest dose often 46.1 µM), most hits filed as cytotoxic;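 further: NT is the 2HG producing partner of a matched IDH1 knockdown line; nearly all actives have a fitted effect of over 55% in size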
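A 48-hour cytotoxicity screen used HT-1080-NT cells plated 2 hours before compound delivery. ATP-based CellTiter-Glo luminescence measured viability, normalized to DMSO and no-cell controls.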
DT40 TDP1 no CPT = qHTS for Inhibitors of human tyrosyl-DNA phosphodiesterase 1 (TDP1): qHTS in cells in absence of CPT; AID 686978, 2013; 420,000 tested, 15% active; Potency, µM (titrated, usually from 46.2 µM), most hits filed as inhibitors; DT40 Tdp1-/- hTDP1 cells, no CPT, ATP luminescence, 48 h; further: nearly all actives have a fitted effect of over 55% in size
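Chicken DT40 Tdp1-/- cells stably complemented with human TDP1 were seeded at 400 cells/well with DMSO in place of 20 nM camptothecin. After compound pinning, cells grew at least 48 hr at 37 °C; viability read by CellTiter-Glo luminescence.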
DT40 TDP1 CPT = DT40-hTDP1 cell growth loss with CPT; chicken DT40 Tdp1-/-;hTDP1 cells + 20 nM CPT, ATP luminescence, 48 h; Potency, µM (doses to about 46.2 µM), hits mostly inhibitors; 420,000 tested, 12% active; AID 686979; further: nearly all actives have a fitted effect of over 55% in size
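Chicken DT40 Tdp1-/- cells complemented with human TDP1, 400 cells/well, exposed to compounds plus 20 nM camptothecin for at least 48 h at 37 C; viability read as ATP content by CellTiter-Glo luminescence.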
Hits are given with their value; . = inactive; ? = inconclusive; / = no result given. Unless noted, the call rests on the fitted dose curve; in most records, active means well fitted curve in the direction sought with a large enough effect; inconclusive means small, poorly fitted or top-dose-only effect, or another doubt; inactive means no such curve, though single readings can be large; an effect the other way counts as inactive or inconclusive.

SMILES	IL-1B inflam inh	HT1080 IDH1KD tx	ALOX12 inh	HT1080-NT tox	DT40 TDP1 no CPT	DT40 TDP1 CPT
O=C1NCCCCCN(C(=O)Cc2cccc(F)c2)[C@@H]2CCCC[C@H]12	/	/	.	/	/	/
O=C(NC1CCS(=O)(=O)C1)c1cc2sccc2n1Cc1ccc(Cl)cc1 (stereo unspecified)	/	/	.	/	/	/
Cc1cccc(C)c1NC(=O)COC(=O)c1ccc2c(c1)OCO2	.	.	.	.	?	.
O=c1cc(-c2ccccc2)n(S(=O)(=O)c2ccccc2)o1	.	.	10µM	.	.	.
CCc1nn(CCCC(=O)NCc2cc(Br)ccc2OC)c(=O)c2cc3occc3n12	-56	.	.	.	?	?
Cc1cccc(NS(=O)(=O)c2ccc3[nH]c(=O)oc3c2)c1C	.	.	?	.	.	.
COc1c(C)cc(Br)cc1C(=O)Nc1cccc(NC(=O)c2ccco2)c1	.	.	.	.	?	?
Cc1ccccc1C(=O)N1CCC(C(NC(=O)c2cccs2)C(=O)N2CCCCC2)CC1 (stereo unspecified)	/	/	.	/	/	/
CCCCC(CC)CNC(=O)Cn1c(=O)[nH]c2ccsc2c1=O (stereo unspecified)	.	.	.	.	.	.
COc1nccc(N2CCC(CC(=O)NCc3ccccc3F)CC2)n1	/	/	.	/	/	/
CC1(C)NC(=O)N(CCCC(=O)Nc2cnc3ccccc3c2)C1=O	/	/	.	/	/	/
CN(C)C(=O)CCC[C@H]1NC[C@@H]2C[C@H]1CN(Cc1ccccc1)C2	/	/	.	/	/	/
COc1ccc(NC(=O)CN(C)S(=O)(=O)c2ccc3[nH]c4c(c3c2)CCCC4)cc1OC	/	/	.	/	16.4µM	?
Cc1ccccc1Nc1c(C)c(C)nc2ncnn12	.	.	.	.	21µM	16µM
O=C(Nc1ccc(Cl)cc1)c1cc(S(=O)(=O)N2CCc3ccccc32)ccc1F	/	/	?	/	18.4µM	18.4µM
CC[C@H](CO)Nc1nc(Nc2cccc(Cl)c2)c2ncn(C(C)C)c2n1	-99	?	.	?	9.2µM	9.2µM
CCCCCCCCCCOc1ccc(OC(=O)c2cccnc2)cc1	/	/	.	/	/	/
Cn1ncc2c(N3CCN(S(N)(=O)=O)CC3)nc(-c3cccnc3)nc21	/	/	.	/	/	/
CCOc1ccc(N2CC(O)(c3ccc(F)cc3)[N+]3=C2CCCC3)cc1 (stereo unspecified)	.	.	.	.	23µM	.
CCOC(=O)Cc1csc(N/N=C/c2ccccc2)n1	.	.	.	.	?	?
CSc1ncnc2c1ncn2CCCNCC1CCCO1 (stereo unspecified)	.	.	.	.	.	.
COc1ccc(CC(=O)Nc2cccc(-c3ccc4nnc(C)n4n3)c2)cc1OC	?	.	.	.	9.2µM	.
O=C(Nc1nnc(-c2ccccn2)o1)c1cccc(Br)c1	.	.	.	.	?	21µM
COc1ccc(CCn2c(N3CCN(CCO)CC3)nc3c2c(=O)[nH]c(=O)n3C)cc1	/	/	.	/	/	/
CCn1cc(CN(C)C(=O)CCC[C@H]2NC[C@@H]3C[C@H]2CN(Cc2ccccc2)C3)c(C)n1	/	/	.	/	/	/
SMILES	IL-1B inflam inh	HT1080 IDH1KD tx	ALOX12 inh	HT1080-NT tox	DT40 TDP1 no CPT	DT40 TDP1 CPT
COc1cccc(-c2nc(CS(=O)(=O)CC(=O)NCCN3CCOCC3)c(C)o2)c1	.	.	.	.	.	.
COc1ccc(S(=O)(=O)n2oc(=O)cc2-c2ccccc2)cc1OC	.	.	14µM	.	.	.
CCOC(=O)C1=C(N)N(c2ccccc2)C(=O)C1	.	.	.	.	16.4µM	7.31µM
CCc1ccccc1NS(=O)(=O)c1ccc(-c2cnc(C3CC3)o2)cc1	/	/	.	/	/	/
N#CC1=C(N)NC(=S)C(C(N)=O)C1c1ccc([N+](=O)[O-])cc1 (stereo unspecified)	.	.	45µM	.	.	.
C/C(=N\NC(=O)c1cccc(Cl)c1)c1cccc(NC(=O)C(C)C)c1	.	.	?	.	.	.
CSc1ccccc1OCc1cc(C(=O)N(C)Cc2ccc(C)o2)no1	-66.8	.	?	.	?	16.4µM
Cc1nc2ccccc2c(=O)n1/N=C/c1cc(Br)ccc1O	.	?	.	?	?	?
CCCCCC[N+](C)(C)CCSSCC[N+](C)(C)CCCCCC	.	.	.	.	.	.
O=c1c(Cl)nc2cc(Cl)ccc2n1CCNc1ncc(C(F)(F)F)cc1Cl	.	.	/	.	0.581µM	0.517µM
CCOc1ccc(-c2noc([C@@H]3O[C@H](CO)[C@@H](O)[C@H]3O)n2)cc1	-58	.	.	.	?	?
Cc1cc(C)c(NC(=O)CN(C2CCCCC2)C2CCCCC2)c(C)c1	.	.	.	.	16µM	23µM
C=COCCCNc1ncnc2sc(-c3ccccc3)cc12	.	.	.	.	15µM	16µM
Cc1ccsc1CN(Cc1ccc(CN(C)S(C)(=O)=O)o1)CC(C)C	/	/	.	/	/	/
Cc1ccc(-c2ccc(/C=C3/NC(=O)NC3=O)o2)cc1[N+](=O)[O-]	.	.	.	.	20.6µM	?
CCCNC(=O)c1cc(C2CCCCN2C(=O)c2cccs2)on1 (stereo unspecified)	.	.	.	.	.	?
CC(=O)N(C1=C(N)C(=O)c2ccccc2C1=O)c1ccccc1	.	?	.	.	13µM	23µM
NC(=O)C1Cc2ccccc2CN1C(=O)CCc1nc2ccccc2[nH]c1=O (stereo unspecified)	/	/	.	/	/	/
O=C(N/N=C/c1ccccc1O)c1ccc2c(c1)OCO2	.	?	.	?	4.1µM	5.2µM
COc1ccc(CNC(=O)CSc2nc3ccc(NC(=O)c4ccccc4C)cc3s2)cc1	/	/	.	/	/	/
CN1CCN(c2ccc(NC(=S)NC(=O)/C=C/c3ccco3)cc2)CC1	-96	?	?	?	21µM	?
Cc1c(C#N)c(NC(=O)CCl)n(Cc2cccs2)c1C	-105	?	.	16µM	2.6µM	5.2µM
CN(C(=O)c1ccc(NC(=O)C2CCCN(C(=O)OC(C)(C)C)C2)cc1)C1CCC1 (stereo unspecified)	.	.	.	.	16.4µM	?
CC(=NCCc1c(C)[nH]c2ccc(C)cc12)C1=C(O)CC(c2ccccc2)CC1=O (stereo unspecified)	.	8.2µM	.	.	1.64µM	1.16µM
O/N=C(\c1ccc(Cl)cc1)c1cc2ccccc2o1	.	?	?	.	18µM	18µM
CC(=O)Nc1cccc(NC(=O)CSc2ccc(-c3sc(-c4ccccc4)nc3C)nn2)c1	/	/	.	/	5.8µM	9.2µM
